assay: basal 3T3-L1 adipocyte mitochondrial potential changes, profiling panel, cell-based, JC-1 fluorescence, 3T3-L1 adipocytes, 24 h, 100 nL compound (AID 1168); conditions: JC-1 mitochondrial fluorescence, higher = more signal, called active from +8 up or from −8 down; further: test concentration not given here

z-score, inactive:
COC(=O)C/C=C/C[C@]1(O)C(=O)N(C)c2ccccc21 -0.694
C=CC[C@@]1(C(=O)NCCCOC)N=C(c2ccc(OCCCO)cc2)O[C@@H]1c1ccccc1N=[N+]=[N-] 0.863
COC(=O)[C@@H]1N=C(c2ccc(OCCCO)cc2)O[C@@H]1C 0.797
CCCC=C(CCC)[C@@H](NC(=O)c1cccs1)c1ccc(C(=O)OC)cc1 -0.0911
COc1cc(NN2C(C(O)c3cc(OC)c(OC)c(OC)c3)C=CC3C(=O)N(C)C(=O)C32)cc(OC)c1OC (stereo not drawn) -1.04
COc1cc(OC)c(C(O)C2C=CC3C(=O)N(Cc4ccccc4)C(=O)C3N2n2cnnc2)cc1Br (stereo not drawn) 0.771
C=CCC(OC(C)=O)[C@@H]1[C@@H](N(Cc2cc3ccccc3o2)C(=O)Cc2ccc(F)cc2)c2cc(OCCCO)ccc2N1C(=O)Cc1ccc2ccccc2c1 (stereo partly drawn) -0.683
COc1ccc(CCNC(=O)[C@@H]2c3ccccc3C(=O)N(C3CCCCC3)[C@H]2c2ccc(CO)cc2)cc1 -0.053
C[N+](C)(C)CCCC[C@@H]1NC(=O)[C@@H]2C[C@H](C(=O)NCCCCCCN)[C@H](c3cccc(OCCO)c3)N2C1=O -0.17
O=C1C2C=CC(C(O)C3CC=CCC3)N(Nc3ccccc3)C2C(=O)N1c1ccccc1 (stereo not drawn) -0.858
O=C1C2C=CC(C(O)c3ccco3)N(Nc3ccccc3F)C2C(=O)N1c1ccccc1 (stereo not drawn) -0.346
COC(=O)c1c(CC[C@@H](CO)NC(=O)N2CCC[C@H]2Cn2cc(C3(O)CCCCC3)nn2)oc(C(C)=O)c1C(=O)OC -0.629
C=C(/C(=C/C[C@H](OC(=O)c1ccncc1)c1ccc(CO)o1)c1cnc2ccccc2c1)C(C)C 0.0957
COCC(=C=CC[C@H](O)c1ccccc1OCCO)C[C@H](O)c1ccccn1 -0.443
CC(C)c1ccc(NN2C(C(O)c3ccc(F)cc3)C=CC3C(=O)N(c4ccccc4)C(=O)C32)cc1 (stereo not drawn) -0.382
CO[C@H]1O[C@H](CO)[C@@H](OC(=O)Nc2ccc3c(c2)OCO3)[C@H](OC(=O)Nc2ccc3c(c2)OCO3)[C@@H]1OC(=O)Nc1ccc2c(c1)OCO2 -0.13
CCCNC(=O)[C@@H]1c2ccccc2C(=O)N(Cc2ccc(OC(F)(F)F)cc2)[C@H]1c1ccc(CO)cc1 1.22
CCOC(=O)C[C@H]1[C@H](OC(=O)c2cc3ccccc3oc2=O)[C@@H](NC(=O)c2ccccc2)c2cc(OCCCO)ccc2N1C(=O)c1ccccc1 0.434
CCCNC(=O)[C@@]1(C)c2ccccc2C(=O)N(c2ccc(C)cn2)[C@H]1c1ccc(CO)cc1 -0.0622
CC(C)C(O)C1C=CC2C(=O)N(c3ccccc3)C(=O)C2N1Nc1ccccc1 (stereo not drawn) -0.855
CCCCC(CC)C(O)C1C=CC2C(=O)N(c3ccccc3)C(=O)C2N1Nc1ccc(C#N)cc1 (stereo not drawn) -1.61
COc1ccc(CCNC(=O)[C@@]2(Cc3ccccc3I)c3ccccc3C(=O)N(C3CCCCC3)[C@H]2c2ccc(CO)cc2)cc1 0.537
[N-]=[N+]=Nc1ccccc1C[C@@]1(C(N)=O)N=C(c2ccc(OCCCO)cc2)O[C@@H]1c1ccccc1N=[N+]=[N-] -1.35
C=CCN1C(=O)[C@]2(CCS(=O)(=O)c3ccccc3)N=C(c3ccc(OCCCO)cc3)O[C@@H]2c2ccccc21 1.42
NC(=O)NCC#Cc1ccc2c(c1)[C@]1(C(=O)N2)[C@H](c2ccccc2OCCO)N2[C@H](c3ccccc3)[C@H](c3ccccc3)OC(=O)[C@H]2[C@@H]1C(=O)O 0.485
NCCCCCNC(=O)[C@H]1C[C@H]2C(=O)N3CCC[C@H]3C(=O)N2[C@H]1c1cccc(OCCO)c1 0.13
COc1ccc([Si](C)(C)[C@@H]2[C@@H](CCO)O[C@]3(C(=O)N(Cc4cccc(NC(=O)[C@H](C)O)c4)c4ccccc43)[C@H]2C)cc1 1.5
CCCCN1CC=CC23O[C@@H]4/C=C\CCCOC(=O)C4[C@H]2C(=O)N(CCO)[C@@H]3C1=O (stereo partly drawn) 0.0794

— PubChem BioAssay
